The structures appear in SMILES notation. Records with an inconclusive call do not appear. Active and inactive are the calls of the source. The calls were made as follows: active = hit-call score of the fitted dose curve at least 0.9, where 1 is the maximum; inconclusive = response in the unintended direction; inactive = score below 0.9.

Chain of Hepatocyte nuclear factor 4-alpha (Homo sapiens) (P41235 whole entry, looked up, the tested form may be a part): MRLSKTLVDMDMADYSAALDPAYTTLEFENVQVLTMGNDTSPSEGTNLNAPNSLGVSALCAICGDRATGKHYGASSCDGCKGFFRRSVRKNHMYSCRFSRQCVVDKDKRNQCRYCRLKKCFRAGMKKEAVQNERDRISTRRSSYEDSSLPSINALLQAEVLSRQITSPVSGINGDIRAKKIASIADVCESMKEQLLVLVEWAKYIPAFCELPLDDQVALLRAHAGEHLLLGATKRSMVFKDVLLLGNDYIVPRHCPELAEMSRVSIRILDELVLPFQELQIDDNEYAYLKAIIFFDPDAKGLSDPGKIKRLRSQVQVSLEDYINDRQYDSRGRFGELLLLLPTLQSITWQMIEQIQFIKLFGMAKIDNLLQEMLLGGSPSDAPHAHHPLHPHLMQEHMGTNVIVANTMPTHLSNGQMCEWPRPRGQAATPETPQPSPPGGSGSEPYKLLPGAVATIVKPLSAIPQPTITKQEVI
Chain of Oxysterols receptor LXR-beta (Homo sapiens) (P55055 whole entry, looked up, the tested form may be a part): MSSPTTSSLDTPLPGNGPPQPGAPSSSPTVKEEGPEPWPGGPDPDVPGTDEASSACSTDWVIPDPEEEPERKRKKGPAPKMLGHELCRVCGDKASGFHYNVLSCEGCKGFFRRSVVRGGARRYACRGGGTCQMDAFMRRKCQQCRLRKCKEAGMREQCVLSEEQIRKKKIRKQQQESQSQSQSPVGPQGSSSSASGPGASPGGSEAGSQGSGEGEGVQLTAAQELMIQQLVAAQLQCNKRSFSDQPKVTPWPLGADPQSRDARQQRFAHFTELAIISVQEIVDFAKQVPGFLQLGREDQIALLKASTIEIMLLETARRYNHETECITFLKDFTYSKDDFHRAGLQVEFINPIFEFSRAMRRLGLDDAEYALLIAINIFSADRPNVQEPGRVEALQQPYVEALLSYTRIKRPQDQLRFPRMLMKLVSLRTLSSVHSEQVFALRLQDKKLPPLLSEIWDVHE
Chain of Bile acid receptor (Homo sapiens) (Q96RI1 whole entry, looked up, the tested form may be a part): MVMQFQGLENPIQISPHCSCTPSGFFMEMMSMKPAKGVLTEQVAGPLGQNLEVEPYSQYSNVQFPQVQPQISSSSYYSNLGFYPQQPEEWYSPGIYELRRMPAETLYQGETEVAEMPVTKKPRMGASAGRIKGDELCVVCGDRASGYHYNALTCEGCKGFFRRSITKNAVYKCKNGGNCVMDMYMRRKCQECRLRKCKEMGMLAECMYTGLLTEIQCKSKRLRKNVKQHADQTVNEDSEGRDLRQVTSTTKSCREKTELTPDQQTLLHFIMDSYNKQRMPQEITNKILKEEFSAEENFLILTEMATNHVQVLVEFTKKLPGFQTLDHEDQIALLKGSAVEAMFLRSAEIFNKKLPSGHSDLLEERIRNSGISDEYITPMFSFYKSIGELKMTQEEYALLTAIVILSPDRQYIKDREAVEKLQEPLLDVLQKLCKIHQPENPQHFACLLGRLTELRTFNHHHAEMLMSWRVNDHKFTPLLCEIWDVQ
Chain of Glucocorticoid receptor (Homo sapiens) (P04150 whole entry, looked up): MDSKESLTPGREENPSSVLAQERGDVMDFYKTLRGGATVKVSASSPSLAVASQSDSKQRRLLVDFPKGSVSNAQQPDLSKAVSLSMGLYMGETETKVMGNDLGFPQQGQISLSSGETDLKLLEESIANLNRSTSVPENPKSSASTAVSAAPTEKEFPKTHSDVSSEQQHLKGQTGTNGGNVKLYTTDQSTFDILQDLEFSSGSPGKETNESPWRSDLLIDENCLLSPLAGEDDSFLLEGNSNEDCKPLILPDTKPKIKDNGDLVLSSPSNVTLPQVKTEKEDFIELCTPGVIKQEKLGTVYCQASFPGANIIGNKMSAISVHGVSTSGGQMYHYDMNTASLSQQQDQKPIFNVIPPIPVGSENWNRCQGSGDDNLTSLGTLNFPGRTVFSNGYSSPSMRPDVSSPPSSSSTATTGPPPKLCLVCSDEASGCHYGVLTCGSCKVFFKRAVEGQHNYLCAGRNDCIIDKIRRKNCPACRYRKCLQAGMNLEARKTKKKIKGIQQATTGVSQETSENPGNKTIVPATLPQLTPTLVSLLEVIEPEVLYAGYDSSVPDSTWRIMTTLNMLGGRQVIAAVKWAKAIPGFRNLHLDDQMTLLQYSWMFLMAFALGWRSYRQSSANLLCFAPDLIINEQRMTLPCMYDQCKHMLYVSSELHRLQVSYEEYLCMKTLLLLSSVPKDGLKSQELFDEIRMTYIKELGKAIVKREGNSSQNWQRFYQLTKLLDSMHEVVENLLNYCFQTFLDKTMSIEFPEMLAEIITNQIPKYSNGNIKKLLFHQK

For one assay, the target named is Glucocorticoid receptor (Homo sapiens) (UniProt P04150). The experiment in a line: ATG_GR_TRANS: Attagene TRANS-FACTORIAL HepG2 Assay for human Glucocorticoid Receptor (GR) (AID 2282978).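 Also: activators score as hits since higher reporter transcript over DMSO is fitted.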 To be noted: HepG2 Attagene TRANS GR reporter, mRNA transcription. A digest of the protocol:
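Multiplexed TRANS reporter system, HepG2; 24 h exposure; RNA → oligo(dT) RT → reporter-specific PCR → 6-FAM primer extension → HpaI cut → CE fluorescence. Gain-of-signal vs DMSO.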
As for `OC(c1ccc(Cl)cc1)(c1ccc(Cl)cc1)C(Cl)(Cl)Cl`, the outcome was inactive.

On to `COC(=O)N(C(=O)N1CO[C@@]2(C(=O)OC)Cc3cc(Cl)ccc3C2=N1)c1ccc(OC(F)(F)F)cc1`, for which the compound was called inactive.

With `COc1ccc(-c2ccccc2)cc1NNC(=O)OC(C)C`, the compound was called inactive.

For `Cc1ccc(N=CN(C)C=Nc2ccc(C)cc2C)c(C)c1`, the compound was called inactive.

For the compound `CCOC(=O)C(C)OC(=O)c1cc(Oc2ccc(C(F)(F)F)cc2Cl)ccc1[N+](=O)[O-]` (stereo not given), the compound was classed as inactive.

With `N#Cc1c(Cl)cccc1Cl`, the call was inactive.

For the compound `Nc1c(Cl)c(F)nc(OCC(=O)O)c1Cl`, the result was inactive.

A further assay concerns the target Bile acid receptor (Homo sapiens) (UniProt Q96RI1). The experiment in a line: ATG_FXR_TRANS: Attagene TRANS-FACTORIAL HepG2 Assay for Farnesoid X Receptor (FXR) (AID 2282979).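 Also: hits raise reporter mRNA above DMSO so AC50 marks FXR activation.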 The settings on record: HepG2 Attagene TRANS FXR-GAL4 reporter transcription. The gist of the method: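 HepG2 cells were transiently transfected with GAL4-UAS reporters driven by chimeric NR-Gal4 proteins and dosed for 24 h. Reporter mRNA was quantified by RT-PCR, fluorescent labelling, HpaI digestion and capillary electrophoresis, with gain of signal scored versus DMSO.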
Take `O=P(O)(O)CCCl`: the result was inactive.

Regarding `Clc1cccc(C(Cl)(Cl)Cl)n1`, the result was inactive.

Take `CNC(=O)Oc1cccc2ccccc12`: the call was inactive.

In the case of `CC1(C)C(C(=O)OC(C#N)c2cccc(Oc3ccccc3)c2)C1(C)C` (stereo not given), the result was inactive.

With `CCC(C)n1c(=O)[nH]c(C)c(Br)c1=O` (stereo not given), the call was inactive.

On to `CN=C=S`, for which the compound was classed as inactive.

In the next assay the target is Oxysterols receptor LXR-alpha (Homo sapiens) (UniProt Q13133). The assay can be described thus: ATG_LXRa_TRANS: Attagene TRANS-FACTORIAL HepG2 Assay for human Liver X Receptor alpha (LXRa) (AID 2282980). The settings on record: HepG2 Attagene TRANS reporter, LXRa transactivation. A digest of the protocol: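 HepG2 cells transiently transfected with GAL4-UAS reporter units for chimeric NR-Gal4 proteins, exposed to chemicals for 24 h. Reporter mRNA quantified by RT-PCR and capillary electrophoresis; gain of signal fitted relative to DMSO.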
Chain of Oxysterols receptor LXR-alpha (Homo sapiens) (Q13133 whole entry, looked up, the tested form may be a part): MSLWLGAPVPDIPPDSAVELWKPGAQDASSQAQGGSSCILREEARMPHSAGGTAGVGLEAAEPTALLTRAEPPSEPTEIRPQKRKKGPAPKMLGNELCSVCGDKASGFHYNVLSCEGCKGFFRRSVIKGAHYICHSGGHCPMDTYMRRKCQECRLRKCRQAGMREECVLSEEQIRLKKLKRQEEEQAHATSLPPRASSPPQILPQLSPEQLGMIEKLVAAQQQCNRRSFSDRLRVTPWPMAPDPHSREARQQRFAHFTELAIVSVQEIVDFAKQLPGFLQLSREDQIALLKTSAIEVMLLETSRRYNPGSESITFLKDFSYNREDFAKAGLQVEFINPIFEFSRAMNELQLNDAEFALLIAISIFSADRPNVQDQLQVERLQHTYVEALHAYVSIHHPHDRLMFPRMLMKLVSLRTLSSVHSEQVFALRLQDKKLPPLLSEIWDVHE
On to `CNC(=O)N(C)c1nnc(C(C)(C)C)s1`, for which the compound was called inactive.

Consider `O=P(O)(O)CCCl`, for which the call was inactive.

In the case of `CCN(CC)C(=O)C(C)Oc1cccc2ccccc12` (stereo not given), the outcome was inactive.

For the compound `Clc1cccc(C(Cl)(Cl)Cl)n1`, the call was inactive.

`Nc1cnn(-c2ccccc2)c(=O)c1Cl`: the compound was classed as inactive.

For the compound `Cn1c(-c2ccccc2)cc(-c2ccccc2)[n+]1C`, the result was inactive.

Turning to `CC1(C)CON(Cc2ccccc2Cl)C1=O`, the compound was called inactive.

`CCNP(=S)(OC)O/C(C)=C/C(=O)OC(C)C` (stereo not given): the outcome was inactive.

Consider `COC(=O)c1c(C(F)F)nc(C(F)(F)F)c(C2=NCCS2)c1CC(C)C`, for which the call was inactive.

Consider `COP(=O)(OC)O/C(C)=C/C(=O)N(C)C`, for which the call was inactive.

For `CCSC(=O)N1CCCCCC1`, the result was inactive.

On to `CCOC(=O)C(C)OC(=O)c1cc(Oc2ccc(C(F)(F)F)cc2Cl)ccc1[N+](=O)[O-]` (stereo not given), for which the outcome was inactive.

As for `Cc1cnc(C2=NC(C)(C(C)C)C(=O)N2)c(C(=O)O)c1` (stereo not given), the compound was called inactive.

With `CNC(=O)Oc1cccc2ccccc12`, the outcome was inactive.

As to `N#Cc1c(Cl)cccc1Cl`, the outcome was inactive.

With `CN/C(=N\[N+](=O)[O-])NCc1cnc(Cl)s1`, the result was inactive.

Consider `CN=C=S`, for which the compound was classed as inactive.

On to `CC(C)Nc1nc(Cl)nc(NC(C)C)n1`, for which the compound was called inactive.

As for `O=C1C2CC=CCC2C(=O)N1SC(Cl)(Cl)Cl` (stereo not given), the call was inactive.

`CCOc1nc(C(Cl)(Cl)Cl)ns1`: the compound was called inactive.

In the next assay the target is Oxysterols receptor LXR-beta (Homo sapiens) (UniProt P55055). The experiment in a line: ATG_LXRb_TRANS: Attagene TRANS-FACTORIAL HepG2 Assay for human Liver X Receptor beta (LXRb) (AID 2282981). To be noted: HepG2 Attagene TRANS GAL4-LXRb reporter, mRNA. A digest of the protocol:
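After 24 h chemical treatment of transfected HepG2 cells carrying exogenous NR-Gal4 chimeras, reporter mRNA was quantified by fluorescent RT-PCR and capillary electrophoresis; activity taken as increase over DMSO controls.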
Regarding `CCNC(=O)NC(=O)C(C#N)=NOC`, the compound was called inactive.

As to `CNC(=O)N(C)c1nnc(C(C)(C)C)s1`, the result was inactive.

For `C=CCOC(=O)C(C)(C)OC(=O)c1cc(-n2c(=O)cc(C(F)(F)F)n(C)c2=O)ccc1Cl`, the call was inactive.

As for `O=P(O)(O)CCCl`, the compound was called inactive.

Turning to `CCN(CC)C(=O)C(C)Oc1cccc2ccccc12` (stereo not given), the call was inactive.

`Clc1cccc(C(Cl)(Cl)Cl)n1`: the result was inactive.

On to `Nc1cnn(-c2ccccc2)c(=O)c1Cl`, for which the outcome was inactive.

With `Cn1c(-c2ccccc2)cc(-c2ccccc2)[n+]1C`, the compound was classed as inactive.

In the case of `CC1(C)CON(Cc2ccccc2Cl)C1=O`, the outcome was inactive.

Take `OC(c1ccc(Cl)cc1)(c1ccc(Cl)cc1)C(Cl)(Cl)Cl`: the compound was classed as inactive.

For `COC(=O)N(C(=O)N1CO[C@@]2(C(=O)OC)Cc3cc(Cl)ccc3C2=N1)c1ccc(OC(F)(F)F)cc1`, the compound was called inactive.

As to `COc1ccc(-c2ccccc2)cc1NNC(=O)OC(C)C`, the outcome was inactive.

With `CCNP(=S)(OC)O/C(C)=C/C(=O)OC(C)C` (stereo not given), the outcome was inactive.

Turning to `COC(=O)c1c(C(F)F)nc(C(F)(F)F)c(C2=NCCS2)c1CC(C)C`, the result was inactive.

`COC(=O)NS(=O)(=O)c1ccc(N)cc1`: the compound was called inactive.

Turning to `COP(=O)(OC)O/C(C)=C/C(=O)N(C)C`, the result was inactive.

As for `Cc1ccc(N=CN(C)C=Nc2ccc(C)cc2C)c(C)c1`, the outcome was inactive.

In the case of `CCSC(=O)N1CCCCCC1`, the compound was called inactive.

On to `COCC(C)N(C(=O)CCl)c1c(C)csc1C` (stereo not given), for which the compound was classed as inactive.

Turning to `CCOC(=O)C(C)OC(=O)c1cc(Oc2ccc(C(F)(F)F)cc2Cl)ccc1[N+](=O)[O-]` (stereo not given), the compound was called inactive.

As to `Cc1cnc(C2=NC(C)(C(C)C)C(=O)N2)c(C(=O)O)c1` (stereo not given), the compound was called inactive.

Take `CNC(=O)Oc1cccc2ccccc12`: the outcome was inactive.

As for `N#Cc1c(Cl)cccc1Cl`, the result was inactive.

As to `CC1(C)C(C(=O)OC(C#N)c2cccc(Oc3ccccc3)c2)C1(C)C` (stereo not given), the result was inactive.

With `O=C(O)c1c(Cl)ccc2cc(Cl)cnc12`, the call was inactive.

For `Nc1c(Cl)c(F)nc(OCC(=O)O)c1Cl`, the outcome was inactive.

On to `CCC(C)n1c(=O)[nH]c(C)c(Br)c1=O` (stereo not given), for which the compound was classed as inactive.

Turning to `CN/C(=N\[N+](=O)[O-])NCc1cnc(Cl)s1`, the result was inactive.

Regarding `Clc1nc(Cl)nc(Nc2ccccc2Cl)n1`, the call was inactive.

With `CN=C=S`, the outcome was inactive.

For the compound `CC(C)Nc1nc(Cl)nc(NC(C)C)n1`, the compound was called inactive.

As to `O=C1C2CC=CCC2C(=O)N1SC(Cl)(Cl)Cl` (stereo not given), the compound was classed as inactive.

As to `CCOc1nc(C(Cl)(Cl)Cl)ns1`, the call was inactive.

For the compound `CCN(CC)c1nc(C)cc(OP(=S)(OC)OC)n1`, the result was inactive.

The next assay has as its target Hepatocyte nuclear factor 4-alpha (Homo sapiens) (UniProt P41235). The assay can be described thus: ATG_HNF4a_TRANS: Attagene TRANS-FACTORIAL HepG2 Assay for human Hepatocyte Nuclear Factor 4 alpha (HNF4a) (AID 2282982). To be noted: HepG2 HNF4a transactivation reporter, mRNA readout. The gist of the method: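 Activity of an exogenous HNF4a–Gal4 fusion scored as induced GAL4-UAS reporter transcripts after 24 h chemical exposure of transfected human HepG2 cells. Read-out via RT-PCR with 6-FAM labelling and capillary electrophoresis; rise over DMSO baseline.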
With `CCNC(=O)NC(=O)C(C#N)=NOC`, the outcome was inactive.

With `CNC(=O)N(C)c1nnc(C(C)(C)C)s1`, the compound was called inactive.

On to `O=P(O)(O)CCCl`, for which the compound was classed as inactive.

In the case of `CCN(CC)C(=O)C(C)Oc1cccc2ccccc12` (stereo not given), the outcome was inactive.

With `Cn1c(-c2ccccc2)cc(-c2ccccc2)[n+]1C`, the compound was classed as inactive.

For `CC1(C)CON(Cc2ccccc2Cl)C1=O`, the result was inactive.

For the compound `OC(c1ccc(Cl)cc1)(c1ccc(Cl)cc1)C(Cl)(Cl)Cl`, the call was inactive.

Take `COC(=O)N(C(=O)N1CO[C@@]2(C(=O)OC)Cc3cc(Cl)ccc3C2=N1)c1ccc(OC(F)(F)F)cc1`: the call was inactive.

Regarding `CCNP(=S)(OC)O/C(C)=C/C(=O)OC(C)C` (stereo not given), the compound was classed as inactive.

In the case of `COC(=O)c1c(C(F)F)nc(C(F)(F)F)c(C2=NCCS2)c1CC(C)C`, the compound was called inactive.

On to `CCOc1cc(C(C)(C)C)ccc1C1COC(c2c(F)cccc2F)=N1` (stereo not given), for which the result was inactive.

Take `Cc1cnc(C2=NC(C)(C(C)C)C(=O)N2)c(C(=O)O)c1` (stereo not given): the call was inactive.

With `CC1(C)C(C(=O)OC(C#N)c2cccc(Oc3ccccc3)c2)C1(C)C` (stereo not given), the result was inactive.

Consider `CCC(C)n1c(=O)[nH]c(C)c(Br)c1=O` (stereo not given), for which the result was inactive.

Take `CN=C=S`: the call was inactive.

For `CC(C)Nc1nc(Cl)nc(NC(C)C)n1`, the result was inactive.

Regarding `O=C1C2CC=CCC2C(=O)N1SC(Cl)(Cl)Cl` (stereo not given), the compound was classed as inactive.

Consider `CCN(CC)c1nc(C)cc(OP(=S)(OC)OC)n1`, for which the result was inactive.

For the origin of these results see PubChem BioAssay (EPA / NIEHS).
